Compounds with a hit are over-represented: about 19% of the library has one in this group of screens.
HT1080 IDH1KD tx: qHTS for induction of synthetic lethality in tumor cells producing 2HG: qHTS for the HT-1080-IDH1KD cell line; Potency, µM (highest dose often 46.1 µM), actives largely listed as cytotoxic; HT-1080 IDH1 knockdown viability, ATP luminescence, 48 h; 2% of 360,000 active
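Using the IDH1-knockdown HT-1080 line run in the same batch and compound series as the NT line, viability after 48 h at 37 °C was determined by CellTiter-Glo luminescence and expressed as % activity.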
DT40 TDP1 no CPT: qHTS for Inhibitors of human tyrosyl-DNA phosphodiesterase 1 (TDP1): qHTS in cells in absence of CPT. Potency, µM (highest dose often 46.2 µM), usual class: inhibitors. DT40 Tdp1-/- hTDP1 cells, no CPT, ATP luminescence, 48 h. 15% of 420,000 active; note: nearly all actives have a fitted effect of over 55% in size
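Compound effects on proliferation are scored in DT40 Tdp1-/-;hTDP1 cells in the absence of CPT. ATP levels (CellTiter-Glo luminescence) are recorded after a ≥48 hr, 37 °C incubation.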
IL1B secr inh: qHTS for Inhibitors of Inflammasome Signaling: IL-1-beta AlphaLISA Primary Screen; THP-1 LPS/ATP IL-1B secretion, AlphaLISA, 16 h; stronger effect = lower value; activity change, % at 57.5 µM; 4.7% of 360,000 active; in the data active = activity change below about -50%; inconclusive = mostly about -30% to -49%
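Secreted IL-1B measured by AlphaLISA bead assay after 16 h compound exposure of THP-1 cells; compounds (final up to 57.5 uM) added 1 h before LPS (250 ng/mL) and ATP (1.25 mM) stimulation; lower signal means less secretion.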
HT1080-NT tox: qHTS for induction of synthetic lethality in tumor cells producing 2HG: qHTS for the HT-1080-NT fibrosarcoma cell line | 1.6% of 360,000 active | AID 686970, 2013 | HT-1080-NT fibrosarcoma viability, CellTiter-Glo ATP luminescence, 48 h | Potency, µM (doses to about 46.1 µM), usual class: cytotoxic;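 note: NT is the 2HG producing partner of a matched IDH1 knockdown line; nearly all actives have a fitted effect of over 55% in size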
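HT-1080-NT fibrosarcoma cells (2HG-overproducing), 750 cells/well in RPMI with 5% FBS, dosed after 2 h and incubated 48 h at 37C. CellTiter-Glo luminescence normalized to DMSO and no-cell wells; concentration-response curves fitted and classed.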
DT40 TDP1 CPT: qHTS for Inhibitors of human tyrosyl-DNA phosphodiesterase 1 (TDP1): qHTS in cells in presence of CPT | 12% of 420,000 active | chicken DT40 Tdp1-/-;hTDP1 cells + 20 nM CPT, ATP luminescence, 48 h | Potency, µM (top dose mostly 46.2 µM), most hits filed as inhibitors; note: nearly all actives have a fitted effect of over 55% in size
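Chicken DT40 Tdp1-/- cells stably complemented with human TDP1 were seeded at 400 cells/well in medium containing 20 nM camptothecin, exposed to pin-transferred compounds, and grown at 37 °C for at least 48 hr. Viability was read as ATP luminescence.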
Hits are given with their value; i = inactive; ? = inconclusive; nt = not tested or not shown; [ ] = remark or other dose. Unless noted, calls come from the whole dose curve; as a rule, active = well fitted curve in the direction sought with a large enough effect; inconclusive = small, poorly fitted or top-dose-only effect, or another doubt; inactive = no such curve, though single readings can be large; an effect the other way counts as inactive or inconclusive.

SMILES | HT1080 IDH1KD tx | DT40 TDP1 no CPT | IL1B secr inh | HT1080-NT tox | DT40 TDP1 CPT
Cc1cccc(/N=C/c2c(O)n(Cc3ccc4c(c3)OCO4)c(=O)c3ccccc23)n1 | i | i | i | ? | i
O=C(NCc1cccc(Cl)c1)c1ccc(S(=O)(=O)Nc2cccc(C(F)(F)F)c2)cc1 | i | ? | -78 | i | ?
Cn1c(=O)c2c(nc(N3CCN(Cc4ccccc4)CC3)n2CCCc2ccccc2)n(C)c1=O | i | 18µM | i | ? | 12µM
COc1cc(OC)c(OC)cc1CNC(=O)c1cccc(S(=O)(=O)N2CCc3ccccc3C2)c1 | i | 8.2µM | i | ? | 13µM
Cc1ccc(S(=O)(=O)N2CCC(=O)N(C(COCc3ccccc3)C(C)C)CC2)cc1 (configuration not stated) | i | ? | i | i | ?
CCC1CCCCN1CCCNC(=O)c1ccc2c(c1)N(Cc1ccc(Cl)cc1)C(=O)c1ccccc1S2(=O)=O (configuration not stated) | nt | 23.1µM | nt | nt | 23.1µM
COc1cccc(N2CCN(c3ncnc4c3c(-c3ccccc3)cn4-c3cccc(C(F)(F)F)c3)CC2)c1 | nt | ? | nt | nt | i
CCOc1ccc(NS(=O)(=O)c2cc(NC(=O)C3CC3)ccc2C)cc1Br | i | 20.6µM | -71.0 | i | ?
O=C(NCC1(c2ccccc2)CCCC1)c1ccco1 | i | 15µM | i | i | i
COc1cccc(-c2cc(C(=O)N3CCN(c4ncccn4)CC3)c3ccccc3n2)c1 | i | 23.1µM | ? | i | ?
CN1C(=O)c2ccc(NC(=O)c3c(C(=O)O)cccc3[N+](=O)[O-])cc2C1=O | i | i | i | i | i
CCCCOc1ccc(C(=O)N2CCN(CCc3ccccn3)CC2)cc1 | nt | i | nt | nt | i
CC(=O)c1cnc2nc(SCc3ccccc3)nn2c1C | i | i | i | i | i
O=C(NCCOc1ccc(Cl)cc1)C1CC(=O)N(c2ccc3c(c2)OCCO3)C1 (configuration not stated) | i | i | i | i | i
Cc1cc2ccccn2c1C(=O)c1ccc(NN)c([N+](=O)[O-])c1 | ? | ? | ? | ? | 16µM
Cc1nc2sc(-c3ccccc3)nn2c(=O)c1Br | i | ? | i | i | 23.1µM
Cc1cccc(-n2ncc3c2CCCC3NC(=O)CCc2cccnc2)c1C (configuration not stated) | i | ? | i | i | ?
COc1ccc(NC(=S)NNC(=O)Cn2nc(C(F)F)cc2C(F)F)cc1 | i | i | i | i | i
CCOC(=O)c1[nH]c(C)c(C(=O)OCC(=O)NCc2ccc(Cl)cc2)c1C | i | i | i | i | i
CCOC(=O)C1=CC[C@@H](c2ccccc2)N(S(=O)(=O)c2ccc(C)cc2)[C@H]1C | ? | 23µM | i | i | ?
O=C(N/N=C/c1cnc2ccccc2n1)c1cccc(F)c1 | i | i | i | i | i
CCOC(=O)c1nc(C)n(-c2cc(OC)c(Cl)cc2Cl)n1 | i | i | -92 | i | i
Cn1c(=N)n(CC(=O)c2ccc(Br)s2)c2ccccc21 | ? | 18µM | -95 | 26µM | 26µM
CCOC(=O)C1=C[C@@H](C(C)(C)C)N(S(=O)(=O)c2ccc(C)cc2)[C@H]1c1ccccc1 | ? | ? | i | ? | ?
CCOc1ccc(-n2c(=S)sc3c(=O)[nH]c(SCC(=O)C(C)(C)C)nc32)cc1 | ? | 18µM | i | i | 26µM
Cc1nc(C)c(C(=O)NNC(=O)c2ccc(Br)cc2)s1 | i | i | i | i | i
Cc1cc(CNC(=O)COc2ccc(F)cc2Cl)cc(C)c1O | i | i | -88 | i | i
